Laboratory results: the supplement of paper PMC9950053
Structures can show the parent of a compound that is named as a salt.

system: Danio rerio larvae (5 dpf); assay: combined upward orientation toward moving lines (periods 7-14) minus DMSO control (percentage points); higher = more orientation with moving lines than DMSO larvae; settings: 10 µM; exposure time: 3 h pre-incubation + 3 h imaging
Method: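 Wild-type 5 dpf zebrafish larvae (n=48 per drug, 96-well plates, 28.5 °C) were exposed to Tocris FDA-approved library compounds at 10 µM (0.1% DMSO) for 3 h before and 3 h during imaging. Images were taken every 6 s during visual (moving coloured lines) and acoustic stimuli, and larvae were tracked with the DeepLabCut-based Z-LaP Tracker. Each behavioural measure is the treated-group mean minus the DMSO vehicle control mean (n=844), in percentage points. This mapping covers compounds with 4-character plate codes.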

Point of comparison: `Nc1nc2[nH]cc(CCc3ccc(C(=O)N[C@@H](CCC(=O)O)C(=O)O)cc3)c2c(=O)[nH]1` [Pemetrexed], “combined upward orientation toward moving lines” value -1.85. Against it:
- C=CC(=O)N1CCC[C@@H](n2nc(-c3ccc(Oc4ccccc4)cc3)c3c(N)ncnc32)C1 [Ibrutinib] — lower, -3.41
- CN1CCN2c3ncccc3Cc3ccccc3C2C1 (stereo not given) [Mirtazapine] — lower, -11.4
- Clc1ccccc1C(c1ccccc1)(c1ccccc1)n1ccnc1 [Clotrimazole] — lower, -3.91
- OCCOCCN1CCN(C2=Nc3ccccc3Sc3ccccc32)CC1 [Quetiapine hemifumarate] — lower, -3.4
- COc1ccc(C[C@@H](C)NC[C@H](O)c2ccc(O)c(NC=O)c2)cc1 [Arformoterol tartrate] — higher, 0.636
- CC1(C)O[C@@H]2[C@@H](CO[C@@]3(COS(N)(=O)=O)OC(C)(C)O[C@@H]23)O1 [Topiramate] — lower, -4.17
- OC(CNCC(O)C1CCc2cc(F)ccc2O1)C1CCc2cc(F)ccc2O1 (stereo not given) [Nebivolol hydrochloride] — lower, -7.15
- O=C(NCC1CCCCN1)c1cc(OCC(F)(F)F)ccc1OCC(F)(F)F (stereo not given) [Flecainide acetate] — lower, -3.7
- O=C(O)CCCc1ccccc1 [Sodium 4-Phenylbutyrate] — lower, -3.45
- COC(=O)C1=C(C)NC(C)=C(C(=O)OC(C)C)C1c1cccc2nonc12 (stereo not given) [Isradipine] — lower, -3.59
- CC(C)[C@H]1CC[C@H](C(=O)N[C@H](Cc2ccccc2)C(=O)O)CC1 [Nateglinide] — higher, -0.86
- COc1c(C)c2c(c(O)c1C/C=C(\C)CCC(=O)O)C(=O)OC2 [Mycophenolic acid] — higher, -0.977
- CCC(=O)O[C@]1(C(=O)SCF)[C@H](C)C[C@H]2[C@@H]3C[C@H](F)C4=CC(=O)C=C[C@]4(C)[C@@]3(F)[C@@H](O)C[C@@]21C [Fluticasone propionate] — lower, -9.35
- CCOC(=O)N1CCC(=C2c3ccc(Cl)cc3CCc3cccnc32)CC1 [Loratidine] — lower, -3.52
- CCCc1nc2c(C)cc(-c3nc4ccccc4n3C)cc2n1Cc1ccc(-c2ccccc2C(=O)O)cc1 [Telmisartan] — lower, -1.92
- CC(C)n1c(/C=C/C(O)CC(O)CC(=O)O)c(-c2ccc(F)cc2)c2ccccc21 (stereo not given) [Fluvastatin sodium] — higher, 1.58
- Cc1ccc(O)c([C@H](CCN(C(C)C)C(C)C)c2ccccc2)c1 [Tolterodine L-tartrate] — higher, 0.814
- CCOC(=O)C1=C(COCCN)NC(C)=C(C(=O)OC)C1c1ccccc1Cl (stereo not given) [Amlodipine besylate] — higher, 0.386
- Nc1ccn([C@@H]2O[C@H](CO)[C@@H](O)C2(F)F)c(=O)n1 [Gemcitabine hydrochloride] — higher, 5.82
- CCOc1nc2cccc(C(=O)O)c2n1Cc1ccc(-c2ccccc2-c2nnn[nH]2)cc1 [Candesartan] — higher, 2.56
- CCC(C)(C)C(=O)O[C@H]1C[C@@H](C)C=C2C=C[C@H](C)[C@H](CC[C@@H]3C[C@@H](O)CC(=O)O3)[C@H]21 [Simvastatin] — lower, -3.05
- Nc1cccc2c1CN(C1CCC(=O)NC1=O)C2=O (stereo not given) [Lenalidomide] — higher, 2.56
- CCOc1ccccc1OCCN[C@H](C)Cc1ccc(OC)c(S(N)(=O)=O)c1 [Tamsulosin hydrochloride] — lower, -16.3
- C[C@H](Cc1cc2c(c(C(N)=O)c1)N(CCCO)CC2)NCCOc1ccccc1OCC(F)(F)F [Silodosin] — lower, -4.66
- OCCN(CCO)c1nc(N2CCCCC2)c2nc(N(CCO)CCO)nc(N3CCCCC3)c2n1 [Dipyridamole] — lower, -2.19
- CC(C)c1nc(CN(C)C(=O)N[C@H](C(=O)N[C@@H](Cc2ccccc2)C[C@H](O)[C@H](Cc2ccccc2)NC(=O)OCc2cncs2)C(C)C)cs1 [Ritonavir] — lower, -4.18
- CC/C(=C(\c1ccccc1)c1ccc(OCCN(C)C)cc1)c1ccccc1 [Tamoxifen citrate] — lower, -3.88
- CCOc1nc2cccc(C(=O)O)c2n1Cc1ccc(-c2ccccc2-c2noc(=O)[nH]2)cc1 [Azilsartan] — higher, 1.61
- NS(=O)(=O)c1cc(C(=O)O)c(NCc2ccco2)cc1Cl [Furosemide] — lower, -2.41
- CN(CCOc1ccc(NS(C)(=O)=O)cc1)CCc1ccc(NS(C)(=O)=O)cc1 [Dofetilide] — lower, -4.9
- CN(CCOc1ccc(CC2SC(=O)NC2=O)cc1)c1ccccn1 (stereo not given) [Rosiglitazone] — lower, -10.5
- Cc1nc(-c2ccc(OCC(C)C)c(C#N)c2)sc1C(=O)O [Febuxostat] — lower, -3.47
- NC(=O)c1ncn([C@@H]2O[C@H](CO)[C@@H](O)[C@H]2O)n1 [Ribavirin] — lower, -1.89
- NC(=O)N1c2ccccc2C=Cc2ccccc21 [Carbamazepine] — higher, -1.82
- CC(C)CN(C[C@@H](O)[C@H](Cc1ccccc1)NC(=O)O[C@H]1CO[C@H]2OCC[C@H]21)S(=O)(=O)c1ccc(N)cc1 [Darunavir] — higher, 0.247
- CCOC(=O)[C@H](CCc1ccccc1)N[C@@H](C)C(=O)N1[C@H](C(=O)O)C[C@@H]2CCC[C@@H]21 [Ramipril] — lower, -5.05
- CC(C)C(=O)Nc1ccc([N+](=O)[O-])c(C(F)(F)F)c1 [Flutamide] — lower, -15.3
- COc1ccc(Cl)cc1C(=O)NCCc1ccc(S(=O)(=O)NC(=O)NC2CCCCC2)cc1 [Glibenclamide] — lower, -10.9
- CC(C)(C(=O)c1cccnc1)c1cccnc1 [Metyrapone] — lower, -5.62
